This is one part of a sample in which hits are shown more often than they occur.
Cycloheximide cs – counter-screen hit for Shiga toxin inhibitors, cycloheximide; hit rate 12% among 300,000; AID 2314; cell reporter, cycloheximide protein synthesis inhibition counterscreen; max response, %; in the data active = max response mostly above about 13%, no sharp cut-off; inactive = mostly below about 14%; also: read at 38.3 µM for the half of the compounds with a filed dose; 0% is about no effect
MARV entry inh – blocks Marburg virus binding to or entry into cells | Marburg virus pseudotyped entry inhibition, cell reporter | Potency, µM (top dose mostly 37.8 µM), inactives show at the highest dose activity change, negative = inhibition, usual class: inhibitors | hit rate 1.8% among 300,000 | AID 540276; calls by dose curve; tested in HEK293 cells; also: potency is read from the fitted curve at half-maximal effect; % is scaled to controls: 0 for no effect and ±100 for the full control effect
AMA1-RON2 inh – disrupts binding of P. falciparum AMA1 to RON2; AlphaScreen AMA1-biotinylated RON2 peptide binding; hit rate 0.2% among 360,000; Potency, µM (series often up to 58.2 µM), inactives show top-dose activity change, negative = inhibition, actives largely listed as inhibitors;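 also: potency is read from the fitted curve at half-maximal effect; 0% = vehicle wells and -100% = peptide control; nearly all actives have a fitted effect of over 45% in size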
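AMA1 (3D7) with his tag at 25 nM final met compounds first, then biotinylated RON2 peptide at 25 nM; detection used donor plus acceptor beads, 10 µg/mL apiece, read by AlphaScreen after 30 min at room temperature.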
Shiga inhibitor – inhibitors of Shiga toxin in Vero cells; Vero cells, Shiga toxin protein synthesis inhibition reporter; hit rate 9.2% among 290,000; inhibition, % at 38.7 µM; in the data active = inhibition mostly above about 28%, no sharp cut-off; inactive = mostly below about 43%; also: 0% is about no effect
Lassa entry inh – inhibitors of Lassa virus binding or cell entry. Lassa virus pseudotype entry inhibition, cell reporter. Potency, µM (doses to about 37.9 µM), for inactives: at the top dose activity change, negative = inhibition, usual class: inhibitors. hit rate 1.2% among 300,000. AID 540256; calls by dose curve; tested in HEK293 cells; also: potency is read from the fitted curve at half-maximal effect; % is scaled to controls: 0 for no effect and ±100 for the full control effect; nearly all actives have a fitted effect of over 50% in size
G2M arrest HeLa – inducers of G2/M cell cycle arrest in HeLa cells; shares compounds with MARV entry inh; hit rate 60% among 25; AID 2441; Potency, µM, usual class: inhibitors; HeLa cell cycle G2/M arrest, Hoechst DNA content imaging
WI-38 cytotox – toxic to WI-38 fibroblasts in PNC inhibitor counter-screen; WI-38 normal lung fibroblasts, ATPLite luminescence ATP viability, 24 h; 120 tested, under 10 active; Potency, µM (highest dose often 46.1 µM), without a hit: at the top dose activity change, negative = cytotoxicity, actives largely listed as inhibitors; shares compounds with MARV entry inh
PNC assembly inh – confirmation of perinucleolar compartment assembly inhibitors | shares compounds with MARV entry inh | PC3M PTB-GFP, PNC prevalence imaging, 16 h | Potency, µM (doses to about 46.1 µM), for the others: at the top dose activity, negative = PNC inhibition, hits mostly inhibitors | hit rate 50% among 120
PC3M caspase – counter-screen for PNC inhibitors: PC3M caspase 3/7 activation | PC3M-GFP caspase 3/7 activation, luminescence, 24 h | AID 2731 | activity change, positive = activation, % at 46.1 µM | 120 tested, under 10 active | shares compounds with MARV entry inh
Starred values were filed as active, the others as inactive; ? = inconclusive; · = no result given; [ ] = dose if it differs, or a comment. Unless noted, calls follow the shape of the dose curve; as a rule, active = well fitted curve in the direction sought with a large enough effect; inconclusive = small, poorly fitted or top-dose-only effect, or another doubt; inactive = no such curve, though single readings can be large; an effect the other way counts as inactive or inconclusive.

SMILES	Cycloheximide cs	MARV entry inh	AMA1-RON2 inh	Shiga inhibitor	Lassa entry inh	WI-38 cytotox	PNC assembly inh	PC3M caspase	others
O=C1C(=Cc2cccs2)C(=O)c2ccccc21	46*	-5%	-16%	28	5%	7%	2%	2
CCOc1ccc(OCC)c(NC(=O)C2CCN(c3cnccn3)CC2)c1	2	-15%[46.1 µM]	-5%	0	2%[46.1 µM]	·	·	·
CCOc1ccccc1OCCn1nnc2ccccc21	8	10%	-7%	22	8%	·	·	·
COc1cc([C@@H]2C[C@H]3CN(c4ccccc4)C(=O)[C@]34CCCN24)cc(OC)c1OC	-1	·	-1%	-8	·	·	·	·
Cc1ccc(CNC(=O)CCNC(=O)c2ccc(Br)o2)cc1	-3	7%	4%	-11	-3%	·	·	·
O=C(Nc1ccc(NC(=O)C2CC2)cn1)c1ccccc1Cl	33*	?	6%	50*	?	?	35µM*	-19
COc1ccc(/C=C/C(=O)OCC(=O)Nc2ccc(Cl)c(S(=O)(=O)N(C)C)c2)cc1OC	-4	-11%	-4%	-3	-10%	3%	7%	-4
COc1cc2c(c(OC)c1OC)-c1ccc(OC)c(=O)cc1[C@@H](NC(C)=O)CC2	-1	?	8%	-1	?	·	·	·	G2M arrest HeLa=0.02*
Cc1c(NC(=O)CSc2nnc3c4ccccc4n(CCc4ccccc4)c3n2)c(=O)n(-c2ccccc2)n1C	-1	?	-9%	-26	0.63µM*	17%	8.9µM*	-5
CC(=O)N(C)C1=C(N2CCOCC2)C(=O)c2ccccc2C1=O	-1	1.5µM*	17%	-5	0.58µM*	?	?	?
S=C(NCCc1ccccc1)Nc1ccccc1Cl	9	-3%	8%	13	-1%	·	·	·
CN1c2ccccc2C(C)(C)C12CC(c1ccc(Cl)c(S(=O)(=O)N3CCCC3)c1)=NO2 (centres undefined)	2	22%	·	8	-9%	9%	4µM*	-7
CC1(C(=O)Nc2cccc(OC(F)(F)F)c2)Cc2c(-c3cccc(C(N)=O)c3)ccnc2O1 (centres undefined)	·	·	-17%	·	·	·	·	·
CN(C)C(=O)COC(=O)c1ccccc1Nc1ccc(SC(F)F)cc1	32*	-4%	1%	89	·	-12%	16µM*	-20

Assay outcomes deposited in PubChem by National Center for Advancing Translational Sciences (NCATS).
